Assay results from PubChem BioAssay (NCI).
This is part of a sample that, as a whole, favours compounds with a hit. Of some 83,000 tested, about 20% had one in any assay.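 Each cell line was grown in a 96-well plate and treated with one concentration of compound for 48 hours. Values below 10 were considered active.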 Unmarked numbers belong to inactive results. Activity calls are given as the source filed them.

What was measured:
Experiment in all cases: NCI-60 one-dose screen, 48 h (100 = growth as untreated, 0 = no growth, -100 = all killed)
Settings in all cases: 10 µM unless noted
SK-MEL-2 melanoma = tested on: SK-MEL-2 melanoma
EKVX NSCLC = tested on: EKVX NSCLC
SN12C renal = tested on: SN12C renal
UO-31 renal = tested on: UO-31 renal
TK-10 renal = tested on: TK-10 renal
ACHN renal = tested on: ACHN renal
CAKI-1 renal = tested on: CAKI-1 renal
A498 renal = tested on: A498 renal
CCRF-CEM leukemia = tested on: CCRF-CEM leukemia
MOLT-4 leukemia = tested on: MOLT-4 leukemia

Row | Compound | growth (SK-MEL-2 melanoma) | growth (EKVX NSCLC) | growth (SN12C renal) | growth (UO-31 renal) | growth (TK-10 renal) | growth (ACHN renal) | growth (CAKI-1 renal) | growth (A498 renal) | growth (CCRF-CEM leukemia) | growth (MOLT-4 leukemia)
1 | COc1ccc(NC(=O)c2ccoc2COc2ccccc2)cc1 | 97.9% | 94.7% | 94% | 81.1% | 109% | 98.3% | 86.2% | 99.7% | 87.7% | 95.6%
2 | C=C(C)[C@@H]1CC[C@]2(C(=O)N3CCN(CC)CC3)CC[C@]3(C)[C@H](CC[C@@H]4[C@@](C)(CCC(=O)N5CCN(CC)CC5)[C@H](C(=C)C)CC[C@]43C)[C@@H]12 | 90.2% | 52.5% | 66.9% | 28.2% | 49.6% | -49.8% (active) | -15.3% (active) | 92.6% | 49.4% | 34%
3 | COc1cccc(-c2nn(-c3ccccc3)cc2-c2ccnc(NCCCNS(=O)(=O)c3ccc(Br)cc3)c2)c1 | 50.9% | 66% | 57.1% | 21.6% | 55.7% | 48.3% | 51.1% | 41.4% | 32.1% | 23.5%
4 | O=Cc1nc2ccccc2[nH]1 | 101% | 94.5% | 101% | 75.9% | 97% | 106% | 93.2% | 105% | 99.8% | 95.4%
5 | COC(=O)CCCCCn1c2ccccc2c2c3c(c4c5ccccc5[nH]c4c21)C(=O)N(O)C3=O | 77.3% | 75.3% | 37.8% | 11.8% | 74.4% | -18.5% (active) | -16.8% (active) | 62% | 11.4% | -15.6% (active)
6 | O=C1/C(=C\c2ccc(Br)o2)SC(=S)N1CCc1ccc(O)cc1 | 103% | 81.4% | 86.9% | -48.4% (active) | 92.8% | 49.8% | 27.8% | 108% | 21.8% | 64.3%
7 | N#CC1=C(N)Oc2ccc3ccccc3c2C1c1ccccc1 (stereo not given) | 49.7% | 39% | 42.2% | 44.9% | 121% | 37.3% | 23.3% | 21.5% | 20.7% | 32.6%
8 | NC(=O)NCC1CCCCC1 | 105% | 96.6% | 106% | 92.9% | 95.5% | 106% | 89.3% | 104% | 99.3% | 91.9%
9 | C/C(Cc1ccc(Cl)cc1)=C(/c1ccc(Cl)cc1)c1ccc(OCCN2CCCC2)cc1 | 105% | 91.2% | 81.6% | 68.1% | 96.1% | 93.8% | 75.9% | 103% | 66% | 59.7%
10 | NC1=NN=C2N(N)C(=O)c3cnn(-c4ccccc4)c3N2c2nc(-c3ccccc3)cc(-c3ccccc3)c21 | 104% | 96.7% | 97% | 78.3% | 116% | 101% | 86.8% | 114% | 96.7% | 91.6%
11 | CC(Cc1ccco1)C(=O)NC(N)=O (stereo not given) | 106% | 98% | 103% | 91.6% | 98.7% | 108% | 92.1% | 102% | 98.9% | 98.8%
12 | COc1ccc2c(c1)c1nc3cc(C)c(C)cc3nc1n2CCN(C)C | 26.4% | 13.2% | 17% | -24.1% (active) | 39.3% | -11.4% (active) | 4.98% (active) | 45% | 6.67% (active) | 0.921% (active)
13 | CCCCN1CCCCn2c1nc1c2c(=O)n(C)c(=O)n1C | 91.9% | 105% | 102% | 93.1% | 103% | 107% | 95.5% | 96.3% | 113% | 96.6%
14 | O=C1c2cccc3cccc(c23)C(=O)N1CC#Cc1ccc2c3c(cccc13)C(=O)N(CCO)C2=O | 102% | 76.3% | 90.7% | 57.3% | 165% | 87.1% | 56.8% | 105% | 80.6% | 62.3%
15 | CCSc1sc(-c2ccc(C)cc2)nc1[P+](c1ccccc1)(c1ccccc1)c1ccccc1 | -56.9% (active) | 6.99% (active) | 2.07% (active) | -33% (active) | -6.69% (active) | -44.8% (active) | -9.03% (active) | -46.1% (active) | 8.77% (active) | -48.8% (active)
16 | C(=C\c1c[nH]c2ccccc12)/c1ccc2ccccc2n1 | 86.5% | 70.8% | 51.4% | 23.6% | 114% | 89.9% | 60.7% | 120% | 14.9% | 12.4%
17 | NC(N)=N/N=C/c1ccc(-c2ccc(-c3ccc(Cl)cn3)s2)cc1 | 109% | 98.9% | 89.8% | 78% | 112% | 92.2% | 81.5% | 88.8% | 29.7% | 73.7%
18 | CCCCC(=O)OC1CCCCC1C (stereo not given) | 111% | 104% | 94.1% | 93.2% | 94.5% | 94.4% | 94.9% | 93.2% | 94.3% | 109%
19 | O=C1C=Cc2ncccc2C1=O | 114% | 64.7% | 65.2% | 68.3% | 111% | 76.1% | 81.2% | 125% | -37.5% (active) | 0.968% (active)
20 | C=C(C)[C@@H]1CC[C@]2(C=O)CC[C@]3(C)[C@H](CC[C@@H]4[C@@]5(C)C/C(=C/c6cccnc6)C(=O)C(C)(C)[C@@H]5CC[C@]43C)[C@@H]12 | 88.5% | 88.5% | 77.1% | -33.9% (active) | 134% | 61.6% | 50.1% | 98.3% | 27.7% | 49.9%
21 | COc1cccc(-c2nn(-c3ccccc3)cc2-c2ccnc(NCCNS(=O)(=O)c3ccccc3)c2)c1 | 21% | 47.2% | 36.1% | 14.5% | 43.8% | 28.9% | 43.7% | 47.7% | 12.2% | 12.8%
22 | Cc1ccc(-c2nc3ccc(Cl)cc3c(=O)n2N2C(=O)CSC2c2ccccc2Cl)cc1 (stereo not given) | 96.2% | 60% | 69% | 67.2% | 74.6% | 26.4% | 60.3% | 84.8% | 74.8% | 82.7%
23 | C=C1C(=O)O[C@H]2[C@H]1CC/C(Cn1cc(-c3ccc(OC)cc3)nn1)=C\CC[C@@]1(C)O[C@@H]21 | 61.9% | 85.4% | 0.315% (active) | -86.2% (active) | -84.1% (active) | 6.78% (active) | -4.52% (active) | 31.7% | -32.6% (active) | -32.9% (active)
24 | c1ccc(CN2C(c3ccccc3)=Nc3ccccc3C2c2c[nH]c3ccccc23)cc1 (stereo not given) | 69% | 37.3% | 36.4% | 24.5% | 45.8% | 51.4% | 35.9% | 63.6% | 32.4% | 2.6% (active)
25 | COc1ccc(-c2cc(-c3c(C)oc4cc5occc5c(OC)c4c3=O)nc(N)c2C#N)cc1OC | 60.7% | 92.8% | 77.6% | 45.2% | 77.1% | 65.6% | 38.9% | 23.7% | 43.8% | 30.9%
